Most compounds without a hit are left out; they make up all but 4.9% or so of the library.
PP1 counter: counter-screen for PP5 inhibitors: inhibitors of human PP1-alpha. actives 0.9% (n = 320,000). inhibition, % at 6.7 µM. purified PP1alpha, OMFP fluorescence. P62136;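 active = inhibition above the mean inhibition of all tested compounds plus 3 SD, computed separately for each screening campaign, cut at about 15% in these data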
PP5 inh: blocks human protein phosphatase 5 activity | P53041 | purified PP5c, OMFP substrate fluorescence | inhibition, % at 6.7 µM | actives 0.18% (n = 320,000) | AID 1987;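 active = inhibition above the campaign's mean inhibition across all tested compounds plus 3 SD, cut at about 9.5% in these data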;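 also: 0% = DMSO only and 100% = 100 µM cantharidin control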
Target sequence (P53041 whole entry, looked up): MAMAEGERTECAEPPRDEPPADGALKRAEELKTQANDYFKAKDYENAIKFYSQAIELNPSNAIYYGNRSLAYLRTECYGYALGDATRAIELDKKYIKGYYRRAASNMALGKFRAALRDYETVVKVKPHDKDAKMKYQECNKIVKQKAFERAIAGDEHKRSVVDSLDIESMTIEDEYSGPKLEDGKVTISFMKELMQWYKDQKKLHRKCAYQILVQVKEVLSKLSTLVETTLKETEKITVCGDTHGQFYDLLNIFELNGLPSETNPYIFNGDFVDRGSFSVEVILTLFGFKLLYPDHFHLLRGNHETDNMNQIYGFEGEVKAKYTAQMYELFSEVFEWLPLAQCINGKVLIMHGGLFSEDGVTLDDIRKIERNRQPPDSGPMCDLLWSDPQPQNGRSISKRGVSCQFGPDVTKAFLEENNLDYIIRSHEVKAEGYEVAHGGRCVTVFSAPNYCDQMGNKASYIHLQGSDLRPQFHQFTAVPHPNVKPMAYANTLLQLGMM
Mdm2 MdmX PPI: inhibitors of human Mdm2/MdmX interaction; SaOS-2 split-luciferase Mdm2/MdmX complementation, luminescence; inhibition, % at 8 µM; actives 3% (n = 330,000); AID 485346;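 active = inhibition of at least 50% at 8 µM in the primary screen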
Calb FLC: C. albicans growth modulation with fluconazole; C. albicans CaCi-2 (fluconazole-resistant clinical isolate) + fluconazole, Alamar Blue growth, 48 h; growth inhibition, % (test concentration not listed); actives 0.57% (n = 300,000);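 active = growth inhibition above about 58% in most replicates, limit read from the data, passing the limit was not always enough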;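 also: all wells also contain fluconazole at 8 µg/ml as a sub-toxic cotreatment; 0% = median of DMSO wells and 100% = median of geldanamycin control wells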
Beta cell apopt: beta cell apoptosis inhibition. actives 0.8% (n = 300,000). AID 435005. INS-1E cytokine-induced death, ATP luminescence, 48 h; percent of positive-control rescue, neutral wells zero. protection from apoptosis, % (test concentration not listed);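 active = Every replicate reaches about 75%, or at least half do and their mean reaches it too, limit read from the data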;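 also: 0% = cytokine-treated negative control wells and 100% = positive control rescue; higher means more ATP so stronger rescue from cytokine killing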
CSC inhib: cancer stem cell inhibition | cancer stem cell-like cells viability, luminescence | inhibition, % at 7.5 µM | actives 1.1% (n = 300,000); in the data active = inhibition above about 75%; tested in HMLE shEcad cells
Mdm2-MdmX conf: human Mdm2/MdmX binding inhibition, confirmed; actives 55% (n = 10,000); luminescent assay; inhibition, % at 8 µM; shares compounds with Mdm2 MdmX PPI; in the data active = inhibition above about 40%
Full FLuc ctr: full-length luciferase inhibition in Mdm2/MdmX counter-screen | shares compounds with Mdm2 MdmX PPI | SaOS-2 full-length luciferase counterscreen, luminescence | inhibition, % at 8 µM | actives 77% (n = 6,200) | AID 504607;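 active = mean inhibition at 8 µM reaching about 37%, which flags the compound as non-specific, limit read from the data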;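 also: p53-null SaOS-2 cells with luciferase driven by a doxycycline-inducible promoter; compound on cells about two nights before reading with doxycycline added after day one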
* = called active by the depositor; x = no result shown.

SMILES	PP1 counter	PP5 inh	Mdm2 MdmX PPI	Calb FLC	Beta cell apopt	CSC inhib	Mdm2-MdmX conf	Full FLuc ctr
COc1ccc([C@@H]2[C@@H]3C(=O)N(C(C)(C)C)C(=O)[C@@H]3[C@]3(Cc4ccccc4)C(=O)N(c4ccc(C(F)(F)F)cc4)C(=O)N23)cc1	3	6	85*	4	2	5	90*	28
N#Cc1ccccc1NC(=O)c1ccccc1OCC(=O)Nc1ccc2c(c1)oc1ccccc12	2	4	62*	-2	5	11	11	x
C=CCNc1ncnc2c1ncn2C1OC(CO)C(O)C1O (stereo not drawn)	1	1	56*	-6	0	77*	22	x
Cn1c(=O)c2c(nc(NCc3ccco3)n2C/C=C/c2ccccc2)n(C)c1=O	2	3	51*	9	52	16	22	x
COc1ccc(CCNc2cc(N3CCN(C(=O)c4ccccc4F)CC3)ccc2[N+](=O)[O-])cc1OC	-1	4	53*	-2	104*	23	35	79*
O=C(Nc1ccnn1C1CCN(C(=O)c2ccc(F)cc2)CC1)C1CCOC1 (stereo not drawn)	-4	0	8	3	x	-1	x	x
CCCCCC(=O)C(=O)c1ccc(O)cc1O	-3	-1	-12	-1	-2	6	x	x
O=C(O)c1ccc2c(=O)[nH]c(CCl)nc2c1	2	4	12	-2	4	-6	x	x
COc1ccc(Nc2nc(N3CCCC3)nc3ccccc23)c(OC)c1	2	-1	54*	0	62	28	2	x
COc1ccc(CCN2C(=O)/C(=C\c3ccco3)SC2=S)cc1OC	x	x	75*	5	x	x	47*	79*
COC(=O)c1sc(NC(=O)c2c(-c3ccccc3)noc2C)nc1C	-3	2	3	9	2	4	x	x
CCOC(=O)c1c2c(n(C)c1COC)C(=O)C(=O)c1ccc(Br)cc1-2	10	-7	99*	-36	105*	121*	98*	4
COc1cccc(CC2(CO)CCCN(Cc3ccc(C)s3)C2)c1 (stereo not drawn)	1	-3	1	-14	0	24	x	x
O=[N+]([O-])c1ccc(O)c(/C=N\N=C2c3ccccc3-c3ccccc32)c1	-3	-1	93*	-5	8	18	91*	46*
CC(=O)Nc1nnc(CCS(=O)(=O)c2ccc(C)cc2)s1	-5	-1	14	0	-1	-14	x	x
O=C(CSc1nc2c(oc3ccccc32)c(=O)n1CC1CCCO1)NCc1ccccc1 (stereo not drawn)	-5	-1	66*	14	13	-7	17	x
Cc1cc(C)c(OCC(=O)OCC(=O)N2c3ccccc3CC2C)c(C)c1 (stereo not drawn)	-6	2	0	-7	-8	-8	x	x
O=C(/C=C/c1ccc(Cl)cc1)NC(=S)Nc1ccc(N2CCOCC2)c(Cl)c1	-4	2	86*	3	-2	45	44*	91*
O=c1[nH]c2ccc(Cl)cc2c(-c2ccccc2)c1SC(=S)N1CCOCC1	5	3	53*	48	11	-14	52*	45*
CC(C)Oc1ccc(C(=O)Nc2nc3ccccc3[nH]2)cc1	-1	-2	69*	12	46	42	67*	46*
CCC(NC(=S)NC1CCCCC1)c1ccc(C(C)C)cc1 (stereo not drawn)	x	x	31	-21	34	12	x	x
O=C(Nc1ccc(S(=O)(=O)N2CCCC2)cc1)c1ccc([N+](=O)[O-])cc1	0	1	19	0	1	-5	x	x
COC(=O)c1ccc(CSc2nnc(Nc3ccccc3OC)s2)o1	-3	3	62*	-5	-4	33	57*	84*
Cc1ccc(S(=O)(=O)N(C)C)cc1NC(=O)CCNC(=O)c1ccco1	-3	2	31	7	x	-1	x	x
CCOc1ccc(C(=O)N/N=C/c2cc(Cl)ccc2[N+](=O)[O-])cc1	0	0	-5	-3	-10	-5	x	x
SMILES	PP1 counter	PP5 inh	Mdm2 MdmX PPI	Calb FLC	Beta cell apopt	CSC inhib	Mdm2-MdmX conf	Full FLuc ctr
Cc1ccc(C(=O)O/N=C(\N)c2ccccn2)c(Cl)c1	0	2	96*	-4	x	26	89*	20
CCn1nc(C)c(C(=O)Nc2cc(Oc3cc(C)cc(C)c3)cc([N+](=O)[O-])c2)c1C	1	7	53*	8	14	71	60*	51*
CC(C)n1nnnc1SCC(=O)N1N=C(c2cccs2)CC1c1cccs1 (stereo not drawn)	1	5	-124	x	-6	-3	x	x
Cn1c(SC2=CS(=O)(=O)c3ccccc32)nc2ccccc21	-5	2	70*	92*	13	46	53*	3
CCN(CC)CCCNC(=O)CN1N=C(c2ccc(OC)cc2)CCC1=O	-2	0	2	-2	-17	-3	x	x
Cc1ccc2c(cnn2C(=O)CCC(=O)N2CCCCC2C)c1 (stereo not drawn)	-3	4	-6	2	-7	-6	x	x
COc1ccc(-c2noc(CSc3nc4sc(C)c(C)c4c(=O)n3-c3ccccc3)n2)cc1OC	-3	-2	50*	0	1	-8	32	x
CS(=O)(=O)c1ncc(Cl)c(C(=O)Nc2ccc3ccccc3c2)n1	x	x	x	-7	x	x	x	x
Cc1ccc(C)c(S(=O)(=O)N2CCN(C(=O)CCNC(=O)c3ccc(Br)cc3)CC2)c1	-5	1	-6	-6	2	x	x	x
O=C1/C(=C/c2ccccn2)SC(=S)N1N1CCOCC1	-2	1	30	-4	x	-8	x	x
Cc1ccc(N=c2oc3cc(O)ccc3cc2C(N)=O)cc1	-2	4	84*	0	4	34	53*	17
COc1ccc(/C(N)=N/OC(=O)C2CCC(=O)N2S(=O)(=O)c2ccc(C)cc2)cc1OC (stereo not drawn)	1	2	74*	4	1	x	55*	76*
C/C(=N\Nc1ccc([N+](=O)[O-])cc1)c1cccc(N)c1	-1	4	-22	-18	2	-12	x	x
O=C(Nc1ccc(Cl)c([N+](=O)[O-])c1)c1ccc(NCCCN2CCOCC2)c([N+](=O)[O-])c1	3	0	97*	27	12	x	24	x
CCCCC1C(=O)N(c2ccccc2)N(c2ccccc2)C1=O	3	2	15	x	-7	-1	x	x
COc1ccc(N=c2oc3ccc(OC)cc3cc2-c2nc3ccccc3[nH]2)cc1	-4	5	93*	0	44	18	-145	x
CCN1CCN(C2=C(NS(=O)(=O)c3ccc(Br)cc3)C(=O)c3ccccc3C2=O)CC1	0	1	36	-2	66	16	x	x
